# Test results as given in PubChem BioAssay (NCATS).
# Records with an inconclusive call do not appear. Entries that show only a call come without a potency. Values without a mark were called inactive. The source made the active and inactive calls. Calls come from the whole dose curve; as a rule, active = well fitted inhibition curve with a large enough effect; inconclusive = small, poorly fitted or top-dose-only effect; inactive = flat fitted curve, though single readings scatter. Peptide text beside a SMILES is read from it.
# Assays:
# [1] = qHTS profiling for inhibitors of Plasmodium falciparum proliferation (AID 504749); note: nearly all actives have a fitted effect of over 60% in size; conditions: P. falciparum in erythrocytes, SYBR Green DNA, 72 h
# Summary of the method: (§1)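 P. falciparum-infected erythrocytes (0.3% parasitemia, 2.5% hematocrit final) were exposed to compounds for 72 h at 37 C in 5% CO2, then lysed with SYBR Green buffer overnight at room temperature; parasite DNA fluorescence was normalized to artemisinin and DMSO controls.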
# 3D7 = experiment: as above; conditions: P. falciparum in erythrocytes, SYBR Green DNA, 72 h; series mostly up to 28.7 µM
# Summary of the method: as §1
# 7G8 = experiment: as above; conditions: P. falciparum in erythrocytes, SYBR Green DNA, 72 h; series mostly up to 28.7 µM
# Summary of the method: as §1
# AA1029 = experiment: as above; conditions: P. falciparum in erythrocytes, SYBR Green DNA, 72 h; series mostly up to 28.7 µM
# Summary of the method: as §1
# AS120 = experiment: as above; conditions: P. falciparum in erythrocytes, SYBR Green DNA, 72 h; series mostly up to 28.7 µM
# Summary of the method: as §1
# ATS189 = experiment: as above; conditions: P. falciparum in erythrocytes, SYBR Green DNA, 72 h; series mostly up to 28.7 µM
# Summary of the method: as §1
# ATS95 = experiment: as above; conditions: P. falciparum in erythrocytes, SYBR Green DNA, 72 h; series mostly up to 28.7 µM
# Summary of the method: as §1
# [2] = at 28.7 µM (top of the series), parasite line A
# [3] = at 28.7 µM (top of the series), parasite line B
# Potency is the fitted concentration of half-maximal effect.
Structure (SMILES),"activity, negative = inhibition [1, 2] [%]","activity, negative = inhibition [1, 3] [%]",Potency (3D7),Potency (7G8),Potency (AA1029),Potency (AS120),Potency (ATS189),Potency (ATS95),Potency ([1]; parasite line A),Potency ([1]; parasite line B),"activity, negative = inhibition ([1]; at 12.8 µM (top of the series), parasite line A) [%]","activity, negative = inhibition ([1]; at 12.8 µM (top of the series), parasite line B) [%]"
CCCCC(C)(O)C/C=C/[C@H]1[C@H](O)CC(=O)[C@@H]1CCCCCCC(=O)OC (stereo not given in full),0.758,3.16,inactive,inactive,inactive,inactive,inactive,inactive,,,,
CO[C@H](C(=O)[C@@H](O)[C@@H](C)O)C1Cc2cc3cc(O[C@H]4C[C@@H](O[C@H]5C[C@@H](O)[C@H](O)[C@@H](C)O5)[C@@H](O)[C@@H](C)O4)c(C)c(O)c3c(O)c2C(=O)[C@H]1O[C@H]1C[C@@H](O[C@H]2C[C@@H](O[C@H]3C[C@](C)(O)[C@H](O)[C@@H](C)O3)[C@H](O)[C@@H](C)O2)[C@H](O)[C@@H](C)O1 (stereo not given in full),,,0.112 µM (active),0.0447 µM (active),0.112 µM (active),0.141 µM (active),0.158 µM (active),0.126 µM (active),0.112 µM (active),0.251 µM (active),,
COC(=O)[C@H]1[C@H]2C[C@@H]3c4[nH]c5ccccc5c4CCN3C[C@H]2C[C@@H](OC(=O)c2cc(OC)c(OC)c(OC)c2)[C@@H]1OC,,,0.891 µM (active),0.0501 µM (active),0.282 µM (active),0.199 µM (active),0.708 µM (active),0.398 µM (active),0.355 µM (active),0.631 µM (active),,
CCOC(=O)C1=CC2(CC)CCCN3CCc4c(n1c1ccccc41)C32 (stereo not given),,,8.91 µM (active),5.62 µM (active),11.2 µM (active),11.2 µM (active),8.91 µM (active),11.2 µM (active),11.2 µM (active),7.94 µM (active),,
CC(=O)N[C@@H](CC(=O)O)C(=O)N[C@@H](CCC(=O)O)C(=O)O (Ac-Asp-Glu-OH),24.6,14.8,inactive,inactive,inactive,inactive,inactive,inactive,,,,
CN=C(NC#N)Nc1ccc(C2=NNC(=O)C[C@@H]2C)cc1,13.8,8.03,inactive,inactive,inactive,inactive,inactive,inactive,,,,
CCCCCCCCCCCCCCCC(=O)OCC(COC(=O)CCCCCCCCCCCCCCC)OC(=O)CCCCCCCCCCCCCCC,-0.409,9.45,inactive,inactive,inactive,inactive,inactive,inactive,,,,
COC(=O)C1=C(C#N)NC(C)=C(C(=O)OC(C)C)C1c1cccc([N+](=O)[O-])c1 (stereo not given),,,8.91 µM (active),10 µM (active),11.2 µM (active),8.91 µM (active),11.2 µM (active),11.2 µM (active),8.91 µM (active),11.2 µM (active),,
CC(C(=O)O)c1ccc(N2Cc3ccccc3C2=O)cc1 (stereo not given),8.3,10.3,inactive,inactive,inactive,inactive,inactive,inactive,,,,
CCCCCCCCCCCCCC[n+]1ccc(C)cc1,,,2.51 µM (active),1.12 µM (active),3.98 µM (active),3.55 µM (active),5.62 µM (active),2.82 µM (active),2.51 µM (active),5.62 µM (active),,
CCCC(=O)O[C@]1(C(=O)CCl)[C@H](C)C[C@@H]2[C@H]3CCC4=CC(=O)C=C[C@]4(C)[C@@]3(F)C(=O)C[C@@]21C,,,2.51 µM (active),2.51 µM (active),2.82 µM (active),3.16 µM (active),2.82 µM (active),3.55 µM (active),1.41 µM (active),2.24 µM (active),,
COc1ccc2c3c1O[C@H]1C[C@@H](O)C=C[C@@]31CCN(C)C2,7.86,-0.584,inactive,inactive,inactive,inactive,inactive,inactive,,,,
Cc1cc(C(=O)NNCc2ccccc2)no1,,,inactive,inactive,inactive,inactive,inactive,inactive,,,2.34,-1.58
C=C1C(=CC=C2CCC[C@@]3(C)[C@@H]2CC[C@H]3[C@H](C)CCCC(C)C)C[C@@H](O)C[C@@H]1O,,,11.2 µM (active),10 µM (active),inactive,,,,,,,
CN1C(=O)CN2CCc3ccccc3C2c2cc(Cl)ccc21 (stereo not given),-10.8,-17.4,inactive,12.6 µM (active),inactive,,inactive,inactive,,,,
CCOc1ccc2c(c1)C(C)=CC(C)(C)N2,-19.3,-4.99,,inactive,inactive,inactive,inactive,inactive,,,,
CCCCCCC(O)C/C=C/CCCCCCCC(=O)O (stereo not given),-1.16,3.04,inactive,inactive,inactive,inactive,inactive,inactive,,,,
COC(=O)[C@H]1[C@H]2CC3c4[nH]c5ccccc5c4CCN3C[C@@H]2CC[C@@H]1O (stereo not given in full),14.5,13.8,,inactive,inactive,inactive,inactive,inactive,,,,
CCCCC(=O)O[C@]1(C(=O)CO)[C@H](C)C[C@H]2[C@@H]3CCC4=CC(=O)C=C[C@]4(C)[C@@]3(F)[C@@H](O)C[C@@]21C,,,,8.91 µM (active),inactive,,inactive,inactive,,,,
O=C(Nc1ccc(Br)cc1)c1cc(Br)c(Br)s1,,,,10 µM (active),,,,,10 µM (active),,,
CCCCC/C=C\C/C=C\CCCCCCCC(=O)O,6.83,5.9,inactive,inactive,inactive,inactive,inactive,inactive,,,,
CC(C)=O,-12.1,,inactive,inactive,inactive,inactive,inactive,,,,,
COCC(=O)Nc1cc(Sc2ccccc2)ccc1N=C(NC(=O)OC)NC(=O)OC,17.1,26.6,inactive,,inactive,inactive,inactive,inactive,,,,
CC(Cc1ccc(O)c(O)c1)C(C)Cc1ccc(O)c(O)c1 (stereo not given),6.89,-26.4,inactive,8.91 µM (active),inactive,,inactive,inactive,,,,
COC(=O)CCC(=O)CN,6.69,8.06,inactive,,inactive,inactive,inactive,inactive,,,,
CN(C)CCCN1c2ccccc2C(C)(C)c2ccccc21,-5.82,-11.4,inactive,,,,,8.91 µM (active),,,,
CCCCCCCC/C=C\CCCCCCCC(=O)O,12.9,,inactive,inactive,inactive,inactive,inactive,inactive,,,,
O=CCCCC=O,-0.127,0.568,inactive,10 µM (active),inactive,inactive,,inactive,,,,
